What all share (assay): NCI-60 one-dose screen, 48 h (100 = growth as untreated, 0 = no growth, -100 = all killed)
What all share (details): 10 µM unless noted

For assay [1], the system named is NCI-H23 lung.
Assay [2] relates to NCI-H226 lung.
Assay [3] relates to NCI-H322M lung.
The test system of assay [4] is HOP-62 NSCLC.
Assay [5] deals with NCI-H460 lung.
In assay [6] the test system is HOP-92 NSCLC.
Assay [7] has as its system NCI-H522 lung.
Assay [8] concerns A549/ATCC NSCLC.
The subject of assay [9] is 786-0 renal.
The test system of assay [10] is COLO 205 colon.
For assay [11], the system named is DU-145 prostate.
Assay [12] has as its system K-562 leukemia.
Assay [13] has as its system MALME-3M melanoma.
The subject of assay [14] is MDA-MB-231 breast.
Assay [15] deals with RXF 393 renal.
For assay [16], the system named is SF-268 CNS.
Assay [17] concerns SF-295 CNS.
Assay [18] concerns SF-539 CNS.
For assay [19], the system named is UACC-257 melanoma.
Assay [20] deals with M14 melanoma.

Compounds without any hit were thinned out: in the full panel of roughly 83,000, 20% have a hit.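 Cell lines were cultured in 96-well plates, exposed to a single compound concentration, and assessed for percent growth 48 hours later.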 A number with no mark means an inactive call. Active and inactive are the calls of the source. The calls were made as follows: active = growth percent below 10; inactive = the rest.

Regarding `CC(C)CCC[C@@H](C)C1CCC2C3CCC4=C/C(=N/OCCN(C)C)CC[C@]4(C)C3CC[C@@]21C` (stereo not given in full), the growth was 84.7% in assay [1]; 95.8% in assay [2]; 79.9% in assay [3]; 80.5% in assay [4]; 98.5% in [5]; 50% in assay [6]. The growth was 66.3% in assay [7]; 77.7% in assay [8]; 76% in assay [9]; 98% in assay [10]; 91.7% in [11]; 73.6% in [12]. Moreover, the growth is 91.2% in assay [13]; 89.4% in assay [14]; 91.6% in assay [15]; 65.9% in assay [16]; 68.4% in assay [17]; 93.2% in [18]. Also, the growth was 97.5% in assay [19] and 93.3% in assay [20].

On to `N#Cc1nc(-c2ccc(F)cc2)oc1S(=O)(=O)N1CCN(c2ccc(F)cc2)CC1`, for which the growth in assay [1] is 72.8%; in assay [2], 91.7%; in assay [3] it was 100%; in assay [4], 109%; in [5] it was 102%; in assay [6] it was 123%. Besides, the growth in assay [7] was 43.5%; in assay [8], 104%; in [9], 100%; in [10] it was 86.7%; in assay [11] it was 102%; in assay [12], 17.6%. In addition, the growth in assay [13] was 104%; in assay [14], 92%; in assay [15], 95.3%; in assay [16] it was 106%; in assay [17], 106%; in [18], 101%. The values for the growth in assay [19] and in assay [20] were 97.9% and 88.2%, respectively.

For `CC1(C)OC(=O)C(=Cc2cccc(Br)c2)C(=O)O1`, the growth in [1] is 103%; in [2], 96.2%; in assay [3], 113%; in [4] it was 88.1%; in [5], 105%; in assay [6], 85.8%. In addition, the growth was 77.5% in assay [7]; 87.9% in assay [8]; 109% in assay [9]; 104% in assay [10]; 112% in assay [11]; 98.6% in [12]. The growth in [13] was 108%; in assay [14] it was 107%; in assay [15] it was 96.4%; in [16], 102%; in assay [17], 102%; in assay [18], 108%. The growth was 85.8% in assay [19] and 109% in assay [20].

Take `O=C1c2cccnc2C(=O)c2c1c(C(=O)OCCCN1CCCCC1)c1ccccn21`: the growth in assay [1] was -48.5% (active); in assay [2], -18.4% (active); in assay [3] it was -18.1% (active); in assay [4] it was -31.9% (active); in [5], -63.3% (active); in assay [6], -8.21% (active). The growth in assay [7] is -80% (active); in [8], -63.8% (active); in assay [9], -62.6% (active); in [10] it was -79% (active); in assay [11], -86.8% (active); in [12], -28.5% (active). The growth in assay [13] is -78.2% (active); in [14], -8.94% (active); in assay [15], -64.2% (active); in assay [16] it was -15.3% (active); in assay [17], -13.9% (active); in assay [18], -9.46% (active). The values for the growth in [19] and in assay [20] were -38.4% (active) and -83.5% (active), respectively.

In the case of `CC(C)CSc1oc(-c2ccccc2)nc1S(=O)(=O)c1ccccc1`, the growth in assay [1] is 83.4%; in assay [2], 75.7%; in [3] it was 99%; in assay [4], 94.4%; in [5] it was 97.2%; in assay [6] it was 45.8%. Besides, the growth in [7] was 70.8%; in assay [8], 79.8%; in [9], 87%; in [10], 109%; in [11], 99.3%; in assay [12], 92.4%. The growth in assay [13] is 95.6%; in assay [14] it was 89.4%; in [15] it was 82.6%; in assay [16], 87.3%; in [17], 84.3%; in assay [18], 101%. For the same compound, the values for the growth in [19] and in [20] were 92.2% and 98.3%, respectively.

Consider `COc1ccc(/C(C)=C(\c2ccc(Cl)cc2)c2ccc(OCCN3CCCC3)cc2)cc1`, for which the growth in assay [1] is 58.8%; in assay [2] it was 85%; in [3], 49.6%; in assay [4], 59.2%; in assay [5], 2.86% (active); in assay [6], 56.4%. The growth in assay [7] is 69.9%; in assay [8], 25.5%; in assay [9], -31.6% (active); in [10] it was -29.9% (active); in [11], 62.6%; in [12] it was -1.6% (active). The growth in assay [13] is 4.84% (active); in [14], 25.5%; in assay [15], 32.6%; in assay [16] it was 51.8%; in assay [17] it was -7.32% (active); in assay [18], 45.9%. The growth was -26.8% (active) in [19] and -13.7% (active) in assay [20].

Regarding `COc1cc(C2=NN(C(C)=O)C(c3ccc(N(C)C)cc3)C2)cc(OC)c1OC` (stereo not given), the growth in [1] was 88.8%; in assay [2] it was 97.8%; in [3], 82.7%; in assay [4] it was 83.9%; in assay [5] it was 107%; in assay [6], 79.7%. The growth was 72.4% in assay [7]; 90.6% in assay [8]; 79.7% in assay [9]; 108% in [10]; 103% in [11]; 81.7% in assay [12]. For the same compound, the growth in assay [13] was 87.3%; in assay [14] it was 74.1%; in [15], 103%; in assay [16], 105%; in [17] it was 95.1%; in [18], 91.5%. The values for the growth in assay [19] and in assay [20] were 76.7% and 95%, respectively.

As to `Cn1cc(-c2nonc2-c2c[nH]c3ccc(F)cc23)c2cc(Br)ccc21`, the growth in assay [1] is 52.7%; in assay [2], 79.5%; in assay [3] it was 44.9%; in assay [4], 40.5%; in [5] it was 19.8%; in assay [6], 76%. The growth in assay [7] was 14.8%; in assay [8], 35.9%; in assay [9], 45.9%; in assay [10] it was 54%; in assay [11], 50.2%; in assay [12], 7.64% (active). Moreover, the growth in [13] is 61%; in assay [14] it was 34.9%; in assay [15] it was 74.2%; in assay [16], 49.9%; in assay [17], 36.5%; in assay [18], 67.8%. Moreover, the growth in [19] is 63.3%; in assay [20] it was 36.5%.
